Experimental data reported in PubChem BioAssay AID588453 (National Center for Advancing Translational Sciences (NCATS), 2011).
Among all 390,000 compounds or so, about 4,000 (1%) were called active. Inconclusive results (about 4%) are left out. What follows is part of a selection rich in actives, with near analogues and random picks from the rest. Values without a mark were called inactive. Calls come from the whole dose curve; as a rule, active = well fitted inhibition curve with a large enough effect; inconclusive = small, poorly fitted or top-dose-only effect; inactive = no such curve, though single readings can be large or run the other way.

molecular target: Thioredoxin reductase 1, cytoplasmic (Rattus norvegicus) (UniProt O89049); experiment: qHTS Assay for Inhibitors of Mammalian Selenoprotein Thioredoxin Reductase 1 (TrxR1): qHTS; settings: recombinant rTrxR1, NADPH fluorescence consumption, selenite substrate; series mostly up to 114 µM; activity change, negative = inhibition: at the top concentration; note: nearly all actives have a fitted effect of over 65% in size
Sequence (O89049 whole entry, looked up): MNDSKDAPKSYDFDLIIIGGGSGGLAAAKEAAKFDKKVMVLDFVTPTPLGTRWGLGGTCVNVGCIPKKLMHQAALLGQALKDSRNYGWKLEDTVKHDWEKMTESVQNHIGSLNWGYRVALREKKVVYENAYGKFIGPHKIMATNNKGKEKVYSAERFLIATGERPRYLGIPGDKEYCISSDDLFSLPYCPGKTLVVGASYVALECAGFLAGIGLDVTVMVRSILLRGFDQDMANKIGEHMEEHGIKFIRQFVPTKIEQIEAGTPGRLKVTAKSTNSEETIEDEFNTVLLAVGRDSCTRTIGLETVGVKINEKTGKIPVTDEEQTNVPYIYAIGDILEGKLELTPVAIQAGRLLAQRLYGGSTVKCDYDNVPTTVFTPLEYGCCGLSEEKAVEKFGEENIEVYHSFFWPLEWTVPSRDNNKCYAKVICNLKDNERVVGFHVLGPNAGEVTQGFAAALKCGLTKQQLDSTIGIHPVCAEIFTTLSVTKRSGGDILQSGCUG
How it was run: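 Rat TrxR1 (90 nM in the dispensed reagent) was pre-reduced with 400 uM NADPH for 5 min at room temperature, then incubated with compound for 15 min. After 400 uM selenite was added, NADPH fluorescence (Ex 340/Em 450 nm) was followed for 8 min.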
% is set by controls: 0 for no effect and ±100 for the full control effect; potency is the fitted concentration of half-maximal effect.

| SMILES | activity change, negative = inhibition | Potency |
| --- | --- | --- |
| Nc1ncnc2nnsc12 | -0.422% | – |
| COc1ccccc1CNC(=O)CS(=O)(=O)c1cccc2nsnc12 | 5.68% [at 57.1 µM] | – |
| Nc1ccccc1SC(C[N+](=O)[O-])c1ccccc1 (centres undefined) | – | 7.94 µM (active) |
| COc1cccc(-c2nc(CS(=O)(=O)CC(=O)N3CCN(c4cc(C)ccc4C)CC3)c(C)o2)c1 | -6.98% | – |
| COc1ccc(C)cc1-n1c(-c2ccc(C)cc2)cc2c1CC(C)(C)CC2=O | 19% | – |
| O=C(c1cnn2c1NC(=C1CC1)C=C2C(F)F)N1CCc2ccccc2C1 | -19.6% | – |
| Cc1ccc(C)c(N2CCN(Cc3nnc(-c4ccccc4)o3)CC2)c1 | 16.7% | – |
| CC1(C)C=Cc2c(ccc(C(=O)/C=C/c3ccccc3)c2O)O1 | 6.58% | – |
| Cc1ccc(NC(=O)CN2c3ccccc3S(=O)(=O)c3ccccc32)cc1F | 11.6% | – |
| CCOc1ccccc1CNC(=O)c1ccc(-n2c(C)cc3c2CCC(C)C3)cc1 (centres undefined) | -7.5% | – |
| COc1ccc(-c2nc3sc(CCNS(=O)(=O)c4ccc(F)c(C)c4)c(C)n3n2)cc1 | 13.8% [at 57.1 µM] | – |
| Cc1ccc(S(=O)(=O)CCC(=O)OCc2ccccc2)cc1 | 22.7% | – |
| Cc1ccc(-c2nc(S(=O)(=O)c3ccc(C)cc3)c(N3CCCCCC3)o2)cc1 | 16.3% | – |
| O=C(Cn1c(-c2cccs2)cc2ccccc21)NCCc1ccc(Cl)cc1 | 5.31% | – |
| Fc1ccc(-c2ccc(-c3nn4c(-c5ccco5)nnc4s3)o2)cc1 | – | 35.5 µM (active) |
| CCCOc1ccc(C(=O)Nc2ccc3oc(-c4cccc(Cl)c4Cl)nc3c2)cc1 | 37.6% | – |
| Cn1c(=O)c([N+](=O)[O-])c(Oc2ccccc2)c2ccccc21 | – | 2.24 µM (active) |
| Cc1noc(C)c1NC(=O)Nc1cccc2c1O[C@H](CN(C)C(=O)Nc1ccccc1)[C@@H](C)CN([C@H](C)CO)C2=O | 5.71% | – |
| COc1cc(OC)cc(C(=O)OCC(=O)Nc2sccc2C(N)=O)c1 | 15.1% | – |
| CC(=O)Nc1ccc(N2C(=O)CC(Sc3nccc(C)n3)C2=O)cc1 (centres undefined) | 33.8% | – |
| O=C(Cn1ncn2nc(-c3cccs3)cc2c1=O)NCc1cccc(Br)c1 | 17.3% | – |
| O=C(Nc1ccc2nc(SCCOc3ccccc3Cl)sc2c1)c1ccco1 | -8.93% | – |
| CC1CCC2(CC1)N=C(c1ccccc1)C(=O)N2CC(=O)Nc1ccc(F)c(Cl)c1 (centres undefined) | -10.4% | – |
| O=C(NC(=S)Nc1cccc(-c2ccc(CO)o2)c1)c1cccs1 | – | 39.8 µM (active) |
| CC(C)(C)n1nnnc1C(c1ccc2ncccc2c1)N1CCSCC1 (centres undefined) | 7.09% | – |

| SMILES | activity change, negative = inhibition | Potency |
| --- | --- | --- |
| O=C(Nc1ccccc1C(F)(F)F)c1nc(S(=O)(=O)Cc2ccccc2F)ncc1Cl | – | 2.82 µM (active) |
| CCOc1ccc(CNC(=O)c2cc(-c3ccc(Cl)s3)nc3ccccc23)cc1 | 35.6% | – |
| O=C1/C(=C\c2ccc(O)cc2)CCC1CNc1ccc(Cl)cc1 (centres undefined) | – | 22.4 µM (active) |
| C=C(Br)CN1CCN(CC(=C)Br)CC1 | – | 12.6 µM (active) |
| COc1cc2ccccc2cc1C(=O)Nc1cccc(-c2nc3ccccc3o2)c1 | 19.9% | – |
| Cc1cc(NC(=O)CSc2nc(=O)cc(N)n2-c2ccc(F)cc2)no1 | 8.12% | – |
| Cc1ccc(C(=O)COC(=O)C(Cc2c[nH]c3ccccc23)NC(=O)c2ccc(Br)cc2)cc1 (centres undefined) | 33.8% [at 57.1 µM] | – |
| Cc1ccc(NC(=O)C(=O)NCC(c2cccnc2)N2CCOCC2)cc1 (centres undefined) | – | inactive |
| COC(=O)c1nc(NC(=O)c2ccccc2)n[nH]1 | – | 56.2 µM (active) |
| Cc1cc(C)c(NC(=O)c2cc3sc(Cl)cc3n2C)c(C)c1 | 1.88% | – |
| CCOC(=O)/C=C/C(=O)OCC(=O)NC(c1ccccc1)c1ccccc1 | – | 28.2 µM (active) |
| Brc1ccc2c(c1)NC(c1cccnc1)=NC(c1ccccc1)=N2 | 25% | – |
| Oc1c(C=Nc2cccc3nsnc23)ccc2ccccc12 | – | 39.8 µM (active) |
| C=CCN1C(=O)C(O)(CC(=O)c2ccc(Cl)cc2)c2ccccc21 (centres undefined) | – | 35.5 µM (active) |
| NS(=O)(=O)c1cccc(NC(=O)COC(=O)/C=C/c2ccco2)c1 | -45.1% | – |
| CCc1ccccc1N1C(=O)C2C3CC(=O)C(c4ccccc43)C2C1=O (centres undefined) | 9.08% | – |
| Cc1ccc(C)c(Cn2c(C)c(CNCc3ccc(F)cc3)c(C(=O)O)c2C)c1 | 20.8% | – |
| NS(=O)(=O)c1ccc(NC(=O)C(=O)Nc2ccc3nc4n(c(=O)c3c2)CCCCC4)cc1 | 10.6% | – |
| CN(C)C1=C2C=CC=CC2/C(=C2/C=Cc3ccccc32)C=C1 (centres undefined) | 7.41% | – |
| COc1cc(OC)c(OC)cc1/C=C/c1nc2ccccc2c(=O)n1-c1ccc(Br)c(C)c1 | 11% [at 57.1 µM] | – |
| CCN1CCN(C(=O)C2CCN(S(=O)(=O)c3cc(Cl)ccc3Cl)CC2)CC1 | 18.4% [at 57.1 µM] | – |
| O=C1[C@@H]2C(c3cccnc3)=NO[C@@H]2C(=O)N1c1ccc(Cl)cc1Cl | – | 70.8 µM (active) |
| C/C=C\C=C\C(=O)N1CC2(CC(c3cccc(NC(=O)/C(C)=C\C)c3)=NO2)C[C@H]1C(N)=O (some centres undefined) | – | 50.1 µM (active) |
| C/C(=N\Nc1cccc(C(=O)O)c1)c1ccc2c(c1)Nc1ccccc1S2 | -0.323% | – |
| CC(C)Cn1c(=O)c2ccccc2n2c(-c3cccc(Cl)c3)nnc12 | 20.3% | – |

| SMILES | activity change, negative = inhibition | Potency |
| --- | --- | --- |
| N#Cc1ccc[n+](CC(=O)c2ccc(F)cc2)c1 | -15.1% | – |
| CC1(C)C/C(=N/Nc2ccc([N+](=O)[O-])cc2[N+](=O)[O-])C(C)(C)O1 | 12.7% [at 57.1 µM] | – |
| Cc1sc(NC(=S)NC(=O)c2cccs2)nc1-c1ccc(CC(C)C)cc1 | 16.1% | – |
| CNc1ccc(-c2nc(-c3ccco3)no2)cc1[N+](=O)[O-] | 14.9% | – |
| O=C(/C=C/c1ccco1)Nc1cccc(-c2nc3ccccc3[nH]2)c1 | – | 79.4 µM (active) |
| CCOC(=O)Cc1ccc(NC(=O)Nc2c[nH]c(=O)[nH]c2=O)cc1 | 6.47% | – |
| CCCOc1ccc(N2C(=O)CC(N(CCc3ccc(S(N)(=O)=O)cc3)C(C)=O)C2=O)cc1 (centres undefined) | 10.5% | – |
| COc1cc(C(=O)NCC(c2ccc(Cl)cc2)N2CCOCC2)cc(OC)c1OC (centres undefined) | 8.59% | – |
| CCOc1ccc(C(C)NC(=O)CN2C(=O)NC3(CCCCC3)C2=O)cc1OCC (centres undefined) | -5.62% | – |
| CC(=O)c1ccc[n+](C(C)CCC(C)[n+]2cccc(C(C)=O)c2)c1 (centres undefined) | 9.71% | – |
| OCC(CO)(CO)NCc1ccc(-c2ccccc2)cc1 | 5.61% | – |
| CCCCC(=O)Nc1nnc(S(=O)(=O)N(C)Cc2ccco2)s1 | – | 44.7 µM (active) |
| CC1CC2C3CCC4=CC(=O)C=C[C@]4(C)[C@@]3(F)[C@@H](O)C[C@]2(C)[C@@]1(O)C(=O)CO (some centres undefined) | – | inactive |
| COc1cc(CNC(=O)c2cc3n(n2)CCCN(Cc2cccc(F)c2)C3=O)cc(OC)c1OC | 10.6% [at 57.1 µM] | – |
| O=C(NCc1ccccn1)[C@]1(C(F)(F)F)C[C@H](CCc2ccccc2)CCCO1 | 6.98% | – |
| CC(C)(C)OC(=O)N1CCC(c2c(C(=O)Nc3ccc4c(c3)OCO4)cnn2-c2ccccc2)CC1 | 8.02% [at 57.1 µM] | – |
| CC(=O)N(CN1C(=O)C2C3C=CC(C3)C2C1=O)c1cccc(Cl)c1 (centres undefined) | 9.83% [at 11.4 µM] | – |
| COc1ccc(NC(=O)CSc2nc3ncccc3[nH]2)c(OC)c1 | 6.36% | – |
| CCc1ccccc1NC(=O)CSc1nc(C)c(C(=O)Nc2ccccc2)c(-c2ccc(Cl)cc2)c1C#N | 17.1% | – |
| CCc1ccc(NC(=O)CCCc2nnc3n(CCCOC)c(=O)c4sccc4n23)cc1 | 23.7% | – |
| COc1ccc(C(=O)C2CCCN(C(=O)c3cnsn3)C2)c(C)c1 (centres undefined) | 21.1% | – |
| CCOc1ccc(NC(=S)NC(=O)/C=C/c2ccc(OC)cc2)c([N+](=O)[O-])c1 | -2.01% | – |
| CCOC(=O)N1CCc2c(sc(NCc3cccc(F)c3)c2C(=O)Nc2ccccc2OCC)C1 | 10.3% [at 57.1 µM] | – |
| CCOc1ccc(C(C)=O)cc1COC(=O)CN1C(=O)NC2(CCCC2)C1=O | – | 28.2 µM (active) |
| Cc1noc(C)c1NC(=O)Nc1ccc2c(c1)C(=O)N([C@H](C)CO)C[C@H](C)[C@@H](CN(C)C(=O)Nc1ccc(C(F)(F)F)cc1)O2 | -11.5% | – |

| SMILES | activity change, negative = inhibition | Potency |
| --- | --- | --- |
| COc1ccc(OCCn2cc(C(=O)C3CCCCC3)c3ccccc32)cc1 | 25.8% | – |
| Cc1cccc(CNC(=O)c2cnc3sc(N4CCCCC4)nn3c2=O)c1 | 21.5% [at 57.1 µM] | – |
| CCOC(=O)c1scc(-c2ccccc2)c1S(=O)(=O)Nc1ccccc1F | 8.78% [at 57.1 µM] | – |
| COc1ccc(CNC(=O)CS(=O)Cc2nc(-c3cccc(C)c3)oc2C)cc1 (centres undefined) | -11.3% | – |
| O=C(O)C1CC(=O)N(Cc2cccnc2)C1 (centres undefined) | -3.09% | – |
| Cc1ccccc1CN1CCC(CNC(=O)c2c(C)oc3ncnc(N4CCCCC4)c23)CC1 | 16.4% | – |
| Cc1cc(C)nc(S/C=C/C(=O)c2ccccc2)n1 | – | 1 µM (active) |
| N#Cc1cc2[nH]c(=O)c(=O)[nH]c2cc1[N+](=O)[O-] | -3.39% | – |
| Cn1nnnc1SCC(=O)Nc1sccc1C(N)=O | 13.4% [at 11.4 µM] | – |
| CN1CCN(C2(CNC(=O)COc3ccc(C(C)(C)C)cc3)CCCCC2)CC1 | 18.5% | – |
| C1=C(N2CCOCC2)/C(=C/c2nc3ccccc3[nH]2)CC1 | – | 15.8 µM (active) |
| Cc1cccc(N2CCN(C(=O)c3ccc4c(c3)CCN4S(=O)(=O)c3ccccc3)CC2)c1C | 23.9% | – |
| Cc1cc(NC(=O)CCC(=O)N(CC(=O)NC2CCCC2)c2ccc(F)cc2)no1 | 27.1% [at 57.1 µM] | – |
| O=c1c(NCc2cccs2)nccn1-c1ccccc1 | 14.5% [at 57.1 µM] | – |
| O=C(CSc1nnc(-c2ccco2)n1CC1CCCO1)c1ccccc1 (centres undefined) | – | 44.7 µM (active) |
| COc1ccccc1/C=C/C1=NC(=C\N(C)C)/C(=O)O1 | 9.66% [at 57.1 µM] | – |
| CCOC(=O)c1c(NC(=O)CSc2cn(CCNC(=O)c3cccc(C(F)(F)F)c3)c3ccccc23)sc2c1CCC2 | 16.1% [at 11.4 µM] | – |
| COc1cc(OC)cc(C(=O)Nc2ccc(-c3nc4ccccc4o3)c(O)c2)c1 | – | 28.2 µM (active) |
| COc1ccc(-c2nc3ccc(C(=O)NCc4ccc(C)cc4)cc3nc2-c2ccc(OC)cc2)cc1 | 36.4% [at 57.1 µM] | – |
| C/[N+]([O-])=C\c1ccc([N+](=O)[O-])o1 | – | 11.2 µM (active) |
| ClC/C=C/C[n+]1ccccc1Cl | -29.2% | – |
| Cc1ccc(Nc2c(-c3ccc(Cl)cc3)nc3sccn23)c(C)c1 | 2.44% | – |
| CCc1ccc(OCCCn2c(CCCNC(=O)C3CCCCC3)nc3ccccc32)cc1 | 7.76% | – |
| Cc1ccc2oc(=O)c3cnn(CC(=O)NCc4ccccc4Cl)c3c2c1 | 23.3% | – |
